Bioassay records as filed in PubChem.
Compounds with a hit are over-represented: about 6.5% of the library has one in this group of screens.
HCMV antiviral = human cytomegalovirus inhibition. HFF cells, HCMV-luciferase reporter, 72 h; hits give low values. activity change, negative = inhibition, % at 57.5 µM. actives 4.5% (n = 410,000). AID 1259415; in the data active means activity change below about -60%; inconclusive means no clear call, values can overlap the other calls; inactive means above about -39%
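Screen run at 2 compound doses on HFFs infected with reporter HCMV, MOI 1 PFU/cell. Luciferase activity from cell lysates at 72 h post infection gave inhibition relative to buffer-only and Salinomycin wells.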
Lassa entry inh = inhibitors of Lassa virus binding or cell entry. Lassa virus pseudotype entry inhibition, cell reporter. AID 540256. Potency, µM (top dose mostly 37.9 µM), for inactives: top-dose activity change, negative = inhibition, actives largely listed as inhibitors. actives 1.2% (n = 300,000); calls by dose curve; tested in HEK293 cells; further: potency means the concentration at half of the fitted maximal effect; nearly all actives have a fitted effect of over 50% in size
VACV Venus inh = vaccinia inhibition (Venus reporter); Vaccinia virus Venus reporter expression, fluorescence; actives 0.46% (n = 330,000); AID 720580; Potency, µM (highest dose often 36.5 µM), inactives show top-dose activity change, negative = inhibition, most hits filed as inhibitors; calls by dose curve; tested in A549 cells; further: potency means the concentration at half of the fitted maximal effect; nearly all actives have a fitted effect of over 30% in size
FMDV antiviral = blocks foot and mouth disease virus | FMDV antiviral cell-based qHTS | Potency, µM (doses to about 57.9 µM), inactives show at the top dose activity change, negative = inhibition, hits mostly inhibitors | actives 1.2% (n = 410,000) | AID 1159524; calls by dose curve; tested in HEK293T cells; further: read-out not given here; potency means the concentration at half of the fitted maximal effect; nearly all actives have a fitted effect of over 45% in size
MARV entry inh = inhibitors of Marburg virus binding or cell entry | Marburg virus pseudotyped entry inhibition, cell reporter | Potency, µM (top dose mostly 37.8 µM), without a hit: top-dose activity change, negative = inhibition, most hits filed as inhibitors | actives 1.8% (n = 300,000) | AID 540276; calls by dose curve; tested in HEK293 cells; further: potency means the concentration at half of the fitted maximal effect
VACV mCherry inh = inhibitors of vaccinia virus infection (mCherry reporter signal). Vaccinia virus mCherry reporter infection, fluorescence. Potency, µM (doses to about 36.5 µM), inactives show at the top dose activity change, negative = inhibition, most hits filed as inhibitors. actives 0.63% (n = 310,000); calls by dose curve; tested in A549 cells; further: potency means the concentration at half of the fitted maximal effect; nearly all actives have a fitted effect of over 35% in size
Numbers without * were called inactive; i = inactive; ? = inconclusive; / = not tested or not shown; [ ] = remark or other dose. On the % scale 0 is the no-effect control and ±100 the full control effect.

SMILES	HCMV antiviral	Lassa entry inh	VACV Venus inh	FMDV antiviral	MARV entry inh	VACV mCherry inh
Cc1ccc(-c2n[nH]c3c2C(c2cccc(O)c2)N(c2ccc(C(=O)O)cc2)C3=O)cc1 (stereo unspecified)	-33.7	23.2%[46.1 µM]	-10.0%	14.2%	25.7%[46.1 µM]	-10.6%
O=C(c1cccc(Cl)c1)N1CCC(=O)N(C(COCc2ccccc2)Cc2ccccc2)CC1 (stereo unspecified)	14.1	4.61µM*	-26.1%	-20.3%	?	-21.4%
COC(=O)C[C@H](NC(=O)Cn1cnc(C(=O)Nc2ccc(C)c(C)c2)n1)C(=O)OC	-65.1*	/	-0.9%	38.2%	1.9%	-8.2%
COC(=O)[C@@H]1C[C@@]2(O)[C@H](O)[C@H](O)[C@H](O)C[C@H]2N1Cc1cc(OC)cc(OC)c1	7.6	/	9.7%	2.4%	/	-2.3%
O=C(Nc1nc2ccc(F)cc2s1)c1ccccn1	-97.6*	?	?	11.2µM*	?	?
COc1cc(N/C(N)=N/c2nc(C)cc(C)n2)c(OC)cc1Cl	-18.9	-23.3%	/	?	9.2µM*	/
O=C(Nc1cccc(OCc2cc(=O)n3ccccc3n2)c1)Nc1cccc(C(F)(F)F)c1	-34.1	1.2%[46.1 µM]	-18.6%	2.1%	/	-2.2%
Nc1ccc(N2CCCCC2)cc1N1CCCCC1	-68.9*	?	?	?	?	/
CCc1cc2c(nc1CC)CCN(CC/C(C)=N/O[C@H](C)c1cn([C@H](CO)Cc3ccccc3)nn1)C2	/	/	/	/	-27.1%[14.2 µM]	/
CCCOc1ccc(C2NC(=S)NC(C)=C2C(=O)c2ccccc2)cc1OC (stereo unspecified)	?	-4.2%	/	-2.6%	14.6µM*	/
CCc1ccc2[nH]c(=O)c(CN(Cc3ccccc3OC)Cc3nnnn3Cc3ccco3)cc2c1	5.2	?	28.2µM*	?	?	/
O=C(c1ccc(F)cc1)N1CC(=O)N2[C@@H](CO)[C@@H](c3ccc(Br)cc3)[C@@H]2C1	-1.1	/	/	/	/	/
CCOc1ccc(OCCCCn2ccnc2)cc1	-61.1*	6.6%	-15.5%	-8.0%	16.4%	i
CN(c1cccc(NC(=O)c2ccc(N(C)S(=O)(=O)c3ccccc3)cc2)c1)S(C)(=O)=O	-72.4*	?	/	14.1µM*	16.4µM*	/
CCSc1nc(-c2ccccc2)c2cc(Cl)ccc2n1	12.1	0.4%	3.4%	-12.2%	0.2%	-14.9%
CC(=O)Nc1ccc(/C=C/c2ccccn2)cc1	/	/	-8.8%	/	/	-8.7%
N#CCC(=O)N/N=C/c1cccc(Oc2ccccc2)c1	?	?	-9.3%	6.9%	?	?
CN1N=C(C(=O)N2CCOc3ccc(CN4CCCC(C(=O)c5cccnc5)C4)cc3C2)CCC1=O (stereo unspecified)	/	/	-6.8%	1.1%	/	-11.6%
C=C1C([C@@H](O)C[C@H](C)C2O[C@@]3(CCCCO3)CC[C@H]2C)OC2CC[C@@]3(CC[C@@H](/C=C/[C@@H](C)C4CC(C)=C[C@]5(O4)O[C@H](C[C@@](C)(O)C(=O)O)CCC5O)O3)OC2[C@@H]1O (stereo partly specified)	/	/	-9.3%[2.01 µM]	?	/	-17.4%[2.01 µM]
O=C(CCN1C(=O)/C(=C\c2ccccc2Cl)SC1=S)Nc1cccnc1	-15.0	15.5%	-11.9%	?	17.6%	-14.5%
Cc1cc(C)c(C(=O)/C=C/c2ccc3c(c2)OCO3)c(=O)[nH]1	-101.3*	-22.2%	-2.6%	4.8%	-19.0%[46.1 µM]	-11.7%
COC(=O)C1=C(c2ccccc2)c2ccccc2S(=O)(=O)N1CC(=O)Nc1ccccc1Cl	-11.0	-22.1%[46.1 µM]	-13.0%	-4.0%	?	-23.8%
O=C(Nc1ccc(-c2nc3ccccc3s2)cc1)C1=COCCO1	-20.7	2µM*	-2.3%	10µM*	0.794µM*	i
O=C(CN(Cc1ccccc1F)C(=O)c1csnn1)NCc1ccc2c(c1)OCO2	-15.7	2.82µM*	-13.4%	-4.5%	-8.1%[46.1 µM]	-11.9%
CCN(CC(=O)Nc1ccc(NC(C)=O)cc1)C(=O)c1oc2c(ccc3ccccc32)c1C	-74.5*	-14.7%	-9.6%	-19.3%	11.0%[46.1 µM]	-8.8%
SMILES	HCMV antiviral	Lassa entry inh	VACV Venus inh	FMDV antiviral	MARV entry inh	VACV mCherry inh
COc1cccc(N(C(=O)c2cnccn2)C(C(=O)NC2CCCCC2)c2ccc(Cl)cc2)c1 (stereo unspecified)	-19.7	-17.0%	-25.8%	8.1%	-7.1%	-23.7%
O=C(Nc1ccc(F)c(Cl)c1)c1cc(C2CCCN(S(=O)(=O)c3ccccc3)C2)on1 (stereo unspecified)	-69.5*	/	-2.8%	0.2%	/	i
CC(=O)Nc1ccc(NC(=O)CSc2nnc(-c3ccc4c(c3)OCO4)o2)cc1	0.0	/	/	0.6%	/	/
CN1CCN(c2ccc(Cl)cc2NC(=O)c2cc(=O)[nH]c3ccccc23)CC1	-98.4*	/	/	0.0%	/	/
NC1=NC[C@H](Cc2ccc(O)cc2)N1CCCCC1CCCCC1	-90.5*	/	?	?	/	8.91µM*
Cc1cccc(C(=O)NCc2nnc(SCC(=O)Nc3ccccc3F)n2-c2ccccc2)c1	0.7	-17.0%[46.1 µM]	-6.4%	-18.2%	?	-7.7%
COC(=O)C1=C(C)N(Cc2ccccc2)C(=NCc2cccc(C(F)(F)F)c2)N[C@H]1c1cccc(C(F)(F)F)c1	/	/	28.2µM*	39.8µM*	/	10µM*
CCOC(=O)c1nnc(-c2cccs2)nc1Oc1ccc(Cl)cc1	34.3	5.4%	-22.6%	28.2µM*	2.1%[46.1 µM]	-23.5%
Cc1ccc(C)c(N2CCN(C(=O)C3CCN(S(=O)(=O)c4cccc5nsnc45)CC3)CC2)c1	-39.7	?	?	22.4µM*	?	-16.5%
Cc1c(C(=O)NCc2ccco2)cnn1-c1ncc2c(n1)-c1ccccc1CC2	/	/	-28.2%	47.7%	/	-14.8%
CCOc1ccc(NC(=O)COc2ccc(C(=O)NCc3cccnc3)cc2OC)cc1	4.0	-2.8%	-9.6%	0.0%	-6.9%	-3.2%
Cn1c(O)c(/C=C2\C=Nc3ccc(Br)cc32)c(=O)n(C)c1=O	151.6	5.7%[46.1 µM]	17.3%	-10.9%	19.0%[46.1 µM]	4.4%
O=C(Nc1ccccc1)c1cc(C2CCCN(C(=O)c3ccccc3)C2)on1 (stereo unspecified)	22.5	/	-0.5%	38.9%	/	-8.5%
CCOc1ccc(C(=O)Nc2ccc(S(=O)(=O)N(Cc3ccccc3)c3ccccc3)cc2)cc1	-61.4*	-24.6%[46.1 µM]	-27.4%[7.34 µM]	-11.8%	?	-22.9%[7.34 µM]
O=C(CCCCn1c(=O)c2ccccc2n(CC(=O)Nc2ccc(F)cc2F)c1=O)NCc1ccccc1Cl	-9.3	-6.2%[46.1 µM]	-18.8%	-16.0%	0.2%[46.1 µM]	-28.8%
COc1cc2c(cc1OC)C(c1ccc(-c3ccccc3Cl)o1)=NCC2	-19.0	?	/	-11.2%	20.6µM*	/
COc1ccccc1N(C(=O)c1snc(C(N)=O)c1N)C(C(=O)NC1CCCC1)c1ccc2ncccc2c1 (stereo unspecified)	-87.6*	?	-13.5%	18.2%	?	-3.3%
CCCCN1C(=O)C(CC(=O)NC2CCCCC2)CC(C(=O)N2CCOCC2)=C1C (stereo unspecified)	-8.7	/	-5.2%	-18.6%	/	39.1%
COC(=O)C1C(c2ccc(C)cc2)CC2CCC1N2C (stereo unspecified)	-29.8	/	/	/	/	/
Cc1nnc(N2CCC(C(=O)NCCc3ccccc3)CC2)c2nn(-c3ccc(Cl)cc3)c(C)c12	-10.5	11.5%[46.1 µM]	?	0.0%	/	?
CCN(c1ccccc1)c1cc2ccccc2c(=O)[nH]1	-64.2*	2.3%	-14.6%	2.1%	-2.0%[46.1 µM]	-25.8%
COc1ccc(-n2c(-c3ccccc3)nnc2-c2ccc(Cl)cc2)cc1	7.8	0.5%	8.6%	-12.9%	10.3%[46.1 µM]	-2.2%
